Reference: PubChem BioAssay (Tox21)
Unmarked numbers belong to inactive results. Inconclusive results are not listed. The source made the active and inactive calls. The call rests on the fitted dose curve; in most records, active means well fitted curve in the direction sought with a large enough effect in the repeat runs; inconclusive means weak or mixed curves; inactive means no such curve, though single readings can be large; an effect the other way counts as inactive or inconclusive.

assay: Caspase-3/7 induction in CHO-K1 cells by small molecules, qHTS cell viability counter screen (AID 1346979); conditions: CellTiter-Fluor fluorescence, 17 h; series mostly up to 92.4 µM; activity change, negative = cytotoxicity: at the top concentration; further: nearly all actives have a fitted effect of over 35% in size; further: potency means the concentration at half of the fitted maximal effect
Procedure, shortened: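 Cytotoxicity counter screen run in parallel with the caspase-3/7 assay: CHO-K1 cells, 16hr compound treatment at 37C, then CellTiter-Fluor for 1hr before fluorescence reading.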
On the % scale 0 is the no-effect control and ±100 the full control effect.

Row | SMILES | activity change, negative = cytotoxicity | Potency
1 | CCC(=O)Nc1ccc(O)cc1 | 10.5% [at 42.5 µM] | –
2 | CC(=O)Oc1cc(C(C)C)c(OCCN(C)C)cc1C | -0.346% [at 42.5 µM] | –
3 | O=c1[nH]cnc2c1ncn2[C@@H]1O[C@H](CO)[C@@H](O)[C@H]1O | – | 1.06 µM (active)
4 | N#Cc1ccc(C(c2ccc(C#N)cc2)n2cncn2)cc1 | 3.18% [at 42.5 µM] | –
5 | NS(=O)(=O)c1cc(-c2nn[nH]n2)c(NCc2cccs2)cc1Cl | -3.57% [at 42.5 µM] | –
6 | Cc1c(-c2ccccc2)oc2c(C(=O)OCCN3CCCCC3)cccc2c1=O | 0.314% [at 42.5 µM] | –
7 | OCc1ccccc1O | -0.604% [at 42.5 µM] | –
8 | C[C@@H]1CN(c2c(F)c(F)c3c(=O)c(C(=O)O)cn(C4CC4)c3c2F)C[C@H](C)N1 | 0.544% [at 19 µM] | –
9 | CC(=O)N(CC(O)CN(C(C)=O)c1c(I)c(C(=O)NCC(O)CO)c(I)c(C(=O)NCC(O)CO)c1I)c1c(I)c(C(=O)NCC(O)CO)c(I)c(C(=O)NCC(O)CO)c1I (stereo unspecified) | 9.92% [at 42.5 µM] | –
10 | CC(C)O | -5.35% | –
11 | CN1CCN(c2c(F)cc3c(=O)c(C(=O)O)cn(CCF)c3c2F)CC1 | 1.21% [at 42.5 µM] | –
12 | CN1CCN(c2c(F)cc3c(=O)c(C(=O)O)cn4c3c2SCC4)CC1 | -5.07% [at 42.5 µM] | –
13 | O=c1[nH]c(=O)n([C@H]2C[C@H](O)[C@@H](CO)O2)cc1C(F)(F)F | 7.08% [at 42.5 µM] | –
14 | Cc1nnc(SCC2=C(C(=O)O)N3C(=O)[C@@H](NC(=O)Cn4cnnn4)[C@H]3SC2)s1 | 10.2% [at 42.5 µM] | –
15 | CCCCc1ccc2nc(NC(=O)OC)[nH]c2c1 | – | 1.19 µM (active)
16 | Oc1ccccc1C=NCc1ccccc1 | -1.68% [at 42.5 µM] | –
17 | NC/C=C/C(=O)O | 5.93% [at 42.5 µM] | –
18 | COc1ccccc1N1CCN(CCCNc2cc(=O)n(C)c(=O)n2C)CC1 | -0.981% [at 42.5 µM] | –
19 | CS(=O)(=O)c1ccc([C@@H](O)[C@@H](CF)NC(=O)C(Cl)Cl)cc1 | -1.2% [at 42.5 µM] | –

Row | SMILES | activity change, negative = cytotoxicity | Potency
20 | C=CC(C)(O)CC/C=C(\C)CCC=C(C)C (stereo unspecified) | -10.1% | –
21 | Cc1cc(NS(=O)(=O)c2ccc(N)cc2)nc(C)n1 | 1.86% [at 42.5 µM] | –
22 | CCC(=O)O[C@]1(C(=O)SCF)[C@H](C)C[C@H]2[C@@H]3C[C@H](F)C4=CC(=O)C=C[C@]4(C)[C@@]3(F)[C@@H](O)C[C@@]21C | -2.79% [at 42.5 µM] | –
23 | CC(C)NC[C@@H](O)COc1cccc2ccccc12 | 1.59% [at 42.5 µM] | –
24 | FC(F)(F)C(F)(F)C(F)(F)C(F)(F)C(F)(F)C(F)(F)C(F)(F)C(F)(F)Br | 10.3% [at 42.5 µM] | –
25 | CCN(CC)CC1CCCCN1CC(=O)N1c2ccccc2C(=O)Nc2cccnc21 (stereo unspecified) | -1.77% [at 42.5 µM] | –
26 | CCN[C@H]1CN(CCCOC)S(=O)(=O)c2sc(S(N)(=O)=O)cc21 | 13.2% [at 42.5 µM] | –
27 | CCCN(CCC)C(=O)C(CCC(=O)O)NC(=O)c1ccccc1 (stereo unspecified) | 0.599% [at 42.5 µM] | –
28 | CCCCN1C[C@H](O)[C@@H](O)[C@H](O)[C@H]1CO | -11.1% [at 42.5 µM] | –
29 | C[C@@H]1CN(c2c(F)c(N)c3c(=O)c(C(=O)O)cn(C4CC4)c3c2F)C[C@H](C)N1 | 5.21% [at 19 µM] | –
30 | COc1ccc(S(=O)(=O)Nc2nnc(CC(C)C)s2)cc1 | 6.9% [at 42.5 µM] | –
31 | Cc1c(C(=O)NCCO)[n+](=O)c2ccccc2n1[O-] | -2.85% [at 42.5 µM] | –
32 | COc1ccccc1OCC(O)COC(N)=O (stereo unspecified) | 9.09% [at 42.5 µM] | –
33 | CC1(C)S[C@@H]2[C@H](NC(=O)C(C(=O)O)c3ccccc3)C(=O)N2[C@H]1C(=O)O (stereo partly specified) | 5.7% [at 42.5 µM] | –
34 | CCN(CC)CCNC(=O)COc1ccc(Cl)cc1 | 2.8% [at 42.5 µM] | –
35 | CCOC(=O)[C@H](CCc1ccccc1)N[C@@H](C)C(=O)N1Cc2cc(OC)c(OC)cc2C[C@H]1C(=O)O | 0.503% [at 42.5 µM] | –
36 | CO[Si](C)(C)OC | -0.0194% | –
37 | CO[C@@]1(NC(=O)CSCC#N)C(=O)N2C(C(=O)O)=C(CSc3nnnn3C)CS[C@@H]21 | 7.67% [at 42.5 µM] | –
38 | CCOC(=O)c1ccccc1O | 3.88% [at 42.5 µM] | –

assay: Caspase-3/7 induction in CHO-K1 cells by small molecules, qHTS assay (AID 1346980); conditions: CHO-K1 caspase-3/7 induction, Caspase-Glo luminescence, 17 h; series mostly up to 92.4 µM; caspase-3/7 activation: at the top concentration; further: nearly all actives have a fitted effect of over 15% in size
Procedure, shortened: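 Luminescent Caspase-Glo 3/7 read (30min, room temperature) quantified apoptosis induction. Cells were wild-type CHO-K1, treated with compound for 17hr at 37 C and 5% CO2.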

Row | SMILES | caspase-3/7 activation
39 | CCC(=O)Nc1ccc(O)cc1 | 0.841% [at 42.5 µM]
40 | CC(=O)Oc1cc(C(C)C)c(OCCN(C)C)cc1C | -1.44% [at 42.5 µM]
41 | O=c1[nH]cnc2c1ncn2[C@@H]1O[C@H](CO)[C@@H](O)[C@H]1O | 0.0905% [at 42.5 µM]
42 | N#Cc1ccc(C(c2ccc(C#N)cc2)n2cncn2)cc1 | 0.184% [at 42.5 µM]
43 | NS(=O)(=O)c1cc(-c2nn[nH]n2)c(NCc2cccs2)cc1Cl | 0.0456% [at 42.5 µM]
44 | Cc1c(-c2ccccc2)oc2c(C(=O)OCCN3CCCCC3)cccc2c1=O | -1.15% [at 42.5 µM]
45 | OCc1ccccc1O | 0.283% [at 42.5 µM]
46 | C[C@@H]1CN(c2c(F)c(F)c3c(=O)c(C(=O)O)cn(C4CC4)c3c2F)C[C@H](C)N1 | 0.203% [at 19 µM]
47 | CC(=O)N(CC(O)CN(C(C)=O)c1c(I)c(C(=O)NCC(O)CO)c(I)c(C(=O)NCC(O)CO)c1I)c1c(I)c(C(=O)NCC(O)CO)c(I)c(C(=O)NCC(O)CO)c1I (stereo unspecified) | 0.52% [at 42.5 µM]
48 | CC(C)O | 0.179%
49 | CN1CCN(c2c(F)cc3c(=O)c(C(=O)O)cn(CCF)c3c2F)CC1 | 0.825% [at 42.5 µM]
50 | CN1CCN(c2c(F)cc3c(=O)c(C(=O)O)cn4c3c2SCC4)CC1 | -0.712% [at 42.5 µM]
51 | O=c1[nH]c(=O)n([C@H]2C[C@H](O)[C@@H](CO)O2)cc1C(F)(F)F | 0.0067% [at 42.5 µM]
52 | Cc1nnc(SCC2=C(C(=O)O)N3C(=O)[C@@H](NC(=O)Cn4cnnn4)[C@H]3SC2)s1 | -0.0229% [at 42.5 µM]
53 | CCCCc1ccc2nc(NC(=O)OC)[nH]c2c1 | -3.32% [at 42.5 µM]
54 | Oc1ccccc1C=NCc1ccccc1 | -0.414% [at 42.5 µM]
55 | NC/C=C/C(=O)O | 1.19% [at 42.5 µM]
56 | COc1ccccc1N1CCN(CCCNc2cc(=O)n(C)c(=O)n2C)CC1 | -0.0072% [at 42.5 µM]
57 | CS(=O)(=O)c1ccc([C@@H](O)[C@@H](CF)NC(=O)C(Cl)Cl)cc1 | -0.961% [at 42.5 µM]

Row | SMILES | caspase-3/7 activation
58 | C=CC(C)(O)CC/C=C(\C)CCC=C(C)C (stereo unspecified) | 3.07%
59 | Cc1cc(NS(=O)(=O)c2ccc(N)cc2)nc(C)n1 | -0.597% [at 42.5 µM]
60 | CCC(=O)O[C@]1(C(=O)SCF)[C@H](C)C[C@H]2[C@@H]3C[C@H](F)C4=CC(=O)C=C[C@]4(C)[C@@]3(F)[C@@H](O)C[C@@]21C | -0.231% [at 42.5 µM]
61 | CC(C)NC[C@@H](O)COc1cccc2ccccc12 | 1.97% [at 42.5 µM]
62 | FC(F)(F)C(F)(F)C(F)(F)C(F)(F)C(F)(F)C(F)(F)C(F)(F)C(F)(F)Br | -1.33% [at 42.5 µM]
63 | CCN(CC)CC1CCCCN1CC(=O)N1c2ccccc2C(=O)Nc2cccnc21 (stereo unspecified) | 1.75% [at 42.5 µM]
64 | CCN[C@H]1CN(CCCOC)S(=O)(=O)c2sc(S(N)(=O)=O)cc21 | 0.505% [at 42.5 µM]
65 | CCCN(CCC)C(=O)C(CCC(=O)O)NC(=O)c1ccccc1 (stereo unspecified) | 0.166% [at 42.5 µM]
66 | CCCCN1C[C@H](O)[C@@H](O)[C@H](O)[C@H]1CO | -0.308% [at 42.5 µM]
67 | C[C@@H]1CN(c2c(F)c(N)c3c(=O)c(C(=O)O)cn(C4CC4)c3c2F)C[C@H](C)N1 | -1.56% [at 19 µM]
68 | COc1ccc(S(=O)(=O)Nc2nnc(CC(C)C)s2)cc1 | 0.24% [at 42.5 µM]
69 | Cc1c(C(=O)NCCO)[n+](=O)c2ccccc2n1[O-] | 0.377% [at 42.5 µM]
70 | COc1ccccc1OCC(O)COC(N)=O (stereo unspecified) | 0.0042% [at 42.5 µM]
71 | CC1(C)S[C@@H]2[C@H](NC(=O)C(C(=O)O)c3ccccc3)C(=O)N2[C@H]1C(=O)O (stereo partly specified) | -0.272% [at 42.5 µM]
72 | CCN(CC)CCNC(=O)COc1ccc(Cl)cc1 | 0.394% [at 42.5 µM]
73 | CCOC(=O)[C@H](CCc1ccccc1)N[C@@H](C)C(=O)N1Cc2cc(OC)c(OC)cc2C[C@H]1C(=O)O | 0.179% [at 42.5 µM]
74 | CO[Si](C)(C)OC | -1.61%
75 | CO[C@@]1(NC(=O)CSCC#N)C(=O)N2C(C(=O)O)=C(CSc3nnnn3C)CS[C@@H]21 | -0.0444% [at 42.5 µM]
76 | CCOC(=O)c1ccccc1O | -0.89% [at 42.5 µM]
